High-throughput results from PubChem.
The list is not random: actives were taken first. Their share in the collection is about 8.7%.
ALOX12 inh: Primary qHTS assay for inhibitors of human arachidonate 12S-lipoxygenase (ALOX12): Round 2. 580,000 tested, 1.1% active. Polyunsaturated fatty acid lipoxygenase ALOX12 (Homo sapiens), P18054. Potency, µM (titrated, usually from 108 µM), inactives show at the highest dose activity change, negative = inhibition, usual class: inhibitors. AID 1671190, 2021. purified 12hLO, xylenol orange hydroperoxide absorbance; further: on the % scale 0 is the no-effect control and ±100 the full control effect
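Purified human 12hLO at 150 nM in 25 mM Hepes, 0.01% Triton X-100, pH 7.0, preincubated 15 min at room temperature with compound. Reaction started with 40 uM arachidonic acid, 30 min at room temperature. Hydroperoxide measured by Fe-xylenol orange, 573/405 nm absorbance ratio.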
JMJD2A Tudor: qHTS Assay for Inhibitors of JMJD2A-Tudor Domain; Potency, µM (titrated, usually from 114 µM), inactives show top-dose activity change, negative = inhibition, hits mostly inhibitors; AlphaScreen JMJD2A-Tudor / H3K4me3 peptide binding; 390,000 tested, 4.4% active; further: on the % scale 0 is the no-effect control and ±100 the full control effect; nearly all actives have a fitted effect of over 50% in size
Target sequence (O75164 whole entry, looked up, the tested form may be a part): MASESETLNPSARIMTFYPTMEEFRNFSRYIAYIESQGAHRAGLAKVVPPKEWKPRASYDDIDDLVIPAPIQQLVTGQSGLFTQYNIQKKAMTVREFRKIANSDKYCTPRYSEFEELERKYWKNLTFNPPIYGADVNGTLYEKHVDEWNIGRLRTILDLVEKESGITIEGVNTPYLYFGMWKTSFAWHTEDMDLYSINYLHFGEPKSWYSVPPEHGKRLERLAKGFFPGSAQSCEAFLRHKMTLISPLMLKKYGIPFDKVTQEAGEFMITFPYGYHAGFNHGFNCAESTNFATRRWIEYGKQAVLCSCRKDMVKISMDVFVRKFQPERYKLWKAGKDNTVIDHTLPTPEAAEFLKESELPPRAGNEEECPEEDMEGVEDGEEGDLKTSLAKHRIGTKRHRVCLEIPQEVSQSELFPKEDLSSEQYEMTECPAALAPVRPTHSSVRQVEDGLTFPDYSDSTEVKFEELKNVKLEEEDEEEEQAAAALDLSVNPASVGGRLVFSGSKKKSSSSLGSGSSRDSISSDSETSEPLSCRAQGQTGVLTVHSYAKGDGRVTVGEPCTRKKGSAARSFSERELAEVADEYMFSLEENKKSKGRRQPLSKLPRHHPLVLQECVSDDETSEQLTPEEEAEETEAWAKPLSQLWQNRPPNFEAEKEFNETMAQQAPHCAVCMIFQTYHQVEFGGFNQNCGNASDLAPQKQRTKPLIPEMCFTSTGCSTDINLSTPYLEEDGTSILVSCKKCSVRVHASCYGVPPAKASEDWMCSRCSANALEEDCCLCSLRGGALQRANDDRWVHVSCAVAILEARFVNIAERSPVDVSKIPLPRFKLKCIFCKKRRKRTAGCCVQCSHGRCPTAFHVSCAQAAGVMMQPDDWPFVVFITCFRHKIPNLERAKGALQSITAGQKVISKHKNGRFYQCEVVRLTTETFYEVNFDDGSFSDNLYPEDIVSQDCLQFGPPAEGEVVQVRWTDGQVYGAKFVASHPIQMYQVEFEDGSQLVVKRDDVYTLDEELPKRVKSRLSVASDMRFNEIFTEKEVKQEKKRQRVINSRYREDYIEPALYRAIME
Sfp inh: qHTS Assay for Inhibitors of Bacillus subtilis Sfp phosphopantetheinyl transferase (PPTase) | Potency, µM, for inactives: largest response in the series, negative = inhibition, most hits filed as inhibitors | 310,000 tested, 3.5% active | Biochemical Sfp PPTase activity, qHTS | AID 1490, 2009;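 further: the enzyme is Sfp with the accession as filed and its product quenches rhodamine fluorescence; 0% = enzyme reaction without inhibitor and -100% = no enzyme wells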
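Sfp 15 nM + cpd, 15 min RT; start w/ rhodamine-CoA 5 uM, BHQ-2-YbbR 12.5 uM (final); 50 mM Hepes pH 7.6, 10 mM MgCl2, 0.01% NP-40, 0.01% BSA; read 525/598 nm at 0 and 30 min.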
G9a block: qHTS Assay for Inhibitors of Histone Lysine Methyltransferase G9a; Histone-lysine N-methyltransferase EHMT2 (Homo sapiens), Q96KQ7; G9a H3K9 monomethylation, AlphaScreen, 2 h; Potency, µM (top dose mostly 102 µM), inactives show at the highest dose activity, negative = inhibition, most hits filed as inhibitors; 350,000 tested, 8.8% active; AID 504332, 2011; further: on the % scale 0 is the no-effect control and ±100 the full control effect; nearly all actives have a fitted effect of over 75% in size
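Using a bead-based AlphaScreen, monomethylated H3K9 product from 2 h room-temperature reactions (G9a 20 nM, peptide 500 nM, SAM 20 uM) was detected with 0.5 ug/mL rabbit anti-H3K9me1 antibody.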
HP1b chromo inh: HTS for Inhibitors of HP1-beta Chromodomain Interactions with Methylated Histone Tails; Chromobox protein homolog 1 (Homo sapiens), P83916; AlphaScreen HP1-beta / biotin-H3K9me3 peptide binding; Potency, µM (doses to about 114 µM), for inactives: at the highest dose activity change, negative = inhibition, most hits filed as inhibitors; 390,000 tested, 0.56% active; AID 540317, 2011; further: nearly all actives have a fitted effect of over 70% in size
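HP1-beta protein (50 nM final) preincubated 30 min at room temperature with biotinylated H3(1-18)K9me3 peptide (50 nM) in PBS pH 7.4, 0.01% Tween-20, then compound added for 30 min. AlphaScreen streptavidin donor/nickel chelate acceptor beads (10 ug/mL final), 30 min dark, luminescence read.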
BAZ2B inh: qHTS Assay for Inhibitors of BAZ2B; AlphaScreen BAZ2B-H3K14Ac peptide displacement; Potency, µM (top dose mostly 114 µM), without a hit: top-dose activity change, negative = inhibition, most hits filed as inhibitors; 360,000 tested, 4.4% active; further: on the % scale 0 is the no-effect control and ±100 the full control effect; nearly all actives have a fitted effect of over 60% in size
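Complex of BAZ2B and biotin-H3K14Ac (50 nM apiece) forms over 30 min at RT, then faces library compounds up to 110 uM for another 30 min; AlphaScreen beads added, 20 min dark incubation, luminescence read.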
* hit, by the source's call; i = inactive; ? = inconclusive; . = no result given; ! = not confirmed by another sample; [ ] = remark or other dose. The call rests on the fitted dose curve; in most records, active means well fitted curve in the direction sought with a large enough effect; inconclusive means small, poorly fitted or top-dose-only effect, or another doubt; inactive means no such curve, though single readings can be large; an effect the other way counts as inactive or inconclusive. Potency means the concentration at half of the fitted maximal effect.

SMILES	ALOX12 inh	JMJD2A Tudor	Sfp inh	G9a block	HP1b chromo inh	BAZ2B inh
NNC(=O)c1sc2nc(N3CCOCC3)c3c(c2c1N)CCCC3	154.9%	-21.6%	7.9%	?	33.7%	-27.9%
CCOc1cc(CNCc2ccncc2)cc(Br)c1OCc1ccc(F)cc1	-20.9%	-27.5%	?	?	42.4%	-34.7%
O=[N+]([O-])c1ccc(/C=N/N/C(=N/c2ccccn2)c2ccccn2)cc1	6.0%[57.4 µM]	-29.3%	44.7µM*	10.3%[12.7 µM]	23.2%	-2.5%
CCC(=O)Nc1nc2ccc(NC(=O)COc3ccccc3)cc2s1	.	-0.8%	0.9%	79.4µM*	36.3%	-17.3%
CC(C)Cc1cc(C(=O)N(C)C2CCCN(Cc3ccccc3F)C2)n(C)n1 (stereo not drawn)	5.6%	-17.8%	10.3%	89.1µM*	53.8%	-9.4%[57.1 µM]
COc1ccc(NC(=O)CNS(=O)(=O)c2ccc(Cl)cc2)cc1OC	2.3%	-12.8%	18.2%	-12.4%	17.0%	-5.8%
Cc1cc(/C=C2\SC(=S)NC2=O)cc(C)c1O	0.0%	-31.4%	13.3%	39.8µM*	-5.6%	?
O=[N+]([O-])c1cc(C(F)(F)F)ccc1NCCNC(=S)Nc1ccc(Cl)cc1	39.8µM*	?	13.5%	28.2µM*	-24.2%	20µM*
CC(=O)NS(=O)(=O)c1ccc2c(c1)C(=O)c1cc(S(=O)(=O)NC(C)=O)ccc1-2	-0.9%	-5.0%	14.5%	9.4%[0.501 µM]	2.4%	-9.9%
Cn1c(=O)[nH]c(=O)c2c1nc(Sc1ccccc1)n2Cc1ccc(Cl)cc1	22.5%	.	.	.	.	.
CCN(CC)S(=O)(=O)c1ccc(C)c(NCc2ccc(C#N)cc2)c1	-2.7%	.	.	.	.	.
CCc1ccc2c(c1)/C(=N/N(C)C(=S)NC)C(=O)N2	-8.5%	?	?	-70.3%[59 µM]	?	10µM*
Cc1ccc(-c2csc(/C=C/c3cccc(O)c3)n2)cc1	7.08µM*	.	.	.	.	.
COc1ccccc1C(=O)N1CCCC(c2nn(-c3ccc(Cl)cc3)c(=O)[nH]2)C1 (stereo not drawn)	-2.5%	.	.	.	.	.
O=C(COc1ccc(S(=O)(=O)NC2CCCCC2)cc1)NCc1ccccn1	-8.3%	-25.3%	11.9%	-33.8%	60.8%	-3.7%
Cn1cccc1CN1CCCC(C(=O)NCc2ccccc2)CCNC(=O)CC1 (stereo not drawn)	47.5%	.	.	.	.	.
COCCn1c(-n2nc(C)cc2C)nc2c1c(=O)n(Cc1ccccc1Cl)c(=O)n2C	9.5%	.	.	.	.	.
CC(C)Oc1ccc(CNC(=O)c2ccc3c(c2)N(C)CCS3)cc1	36.9%	?	5.2%	56.2µM*	-10.7%	?
COc1cccc(N2CCN(C(=O)CCNS(=O)(=O)c3ccc4[nH]c(=O)ccc4c3)CC2)c1	16.9%	.	.	.	.	.
CC[n+]1c(/C=C/C=C/N(C(C)=O)c2ccccc2)sc2ccccc21	?	79.4µM*	50.1µM*	29.0%[0.501 µM]	-30.3%	28.2µM*
O=c1c2ccccc2c(/C=N/n2cnnc2)c(O)n1-c1ccccc1F	-13.2%	?	-8.4%	70.8µM*	26.6%	?
COC(=O)[C@@H]1[C@H]2C[C@H]3c4[nH]c5ccccc5c4CCN3C[C@@H]2CC[C@@H]1O	-7.0%[22.9 µM]	?	6.9%	21.2µM*!	31.7%	3.7%
CC(C)(C)c1ccc(OCCCN2CCCC2)cc1	?	22.4µM*	-13.0%	0.0%	?	?
CSc1ccc(C2c3[nH]c4ccccc4c3CCN2C(=O)c2cc(C)n(C)n2)cc1 (stereo not drawn)	.	.	2.5%	.	.	?
Cc1nc(NC(C)C)sc1C(=O)NCc1ccco1	26.0%	.	.	.	.	.
SMILES	ALOX12 inh	JMJD2A Tudor	Sfp inh	G9a block	HP1b chromo inh	BAZ2B inh
CCc1cccc2c(C(=O)O)cc(-c3ccccc3C)nc12	-12.8%	.	.	.	.	.
CCC(=O)N1CCN(c2ccc(NC(=O)c3ccc4c(c3)OCCO4)cc2)CC1	-9.2%	-9.9%	13.4%	-3.2%	22.9%	-11.8%
CCn1ncc(CN(C)C(=O)CC2C(=O)NCCN2C(C)C)c1C (stereo not drawn)	-7.1%	.	.	.	.	.
COc1ccc(C2=NN3C(C2)c2ccccc2OC3c2cccs2)cc1 (stereo not drawn)	?	-19.7%	10.0%	39.8µM*	26.8%	?
C[n+]1cccc(CNC(=O)/C=N/O)c1	444.1%	?	-2.5%	39.8µM*	9.9%	56.2µM*
CCOC(=O)CCc1c(C)nc(SCCCn2c(=O)[nH]c3ccccc32)c(C#N)c1C	-4.3%	28.2µM*	-94.3%	?	25.0%	-2.4%
O=C(O)c1c2c(nc3ccc(Cl)cc13)CCC2	2.9%	-22.6%	1.0%	39.8µM*	13.9%	?
COc1cc(C2C=C(Nc3ccccc3)C(=O)N2c2ccccc2)ccc1O (stereo not drawn)	0.7%	?	?	50.1µM*	-2.8%	?
Cc1ccc(CNC(=O)CSc2nc3ccccc3[nH]2)cc1	0.0%	-11.6%	-9.9%	25.1µM*	54.2%	-20.0%
C[C@@H]1C(=O)O[C@H]2[C@H]1CC[C@@]1(C)Cc3sc(Nc4ccc(C(=O)O)cc4)nc3[C@@H](C)[C@H]21	0.8%[176 µM]	.	.	.	.	.
CCOC(=O)c1c(C)[nH]c(C(=O)OCC(=O)Nc2sc(C(=O)N(C)C)c(C)c2C(=O)OCC)c1C	3.7%	-10.3%	.	1.1%[12.7 µM]	15.7%	-8.0%
CC1(C)Cc2nc3sc(C(=O)NCCCO)c(N)c3cc2CS1	0.4%	-24.0%	39.8µM*	25.1µM*	19.3%	?
COc1cccc(CC(=O)NC(c2ccccc2)c2ccccc2)c1	-29.7%	.	.	.	.	.
COc1cccc(C2C=C(c3ccc(OC)cc3OC)Nc3nnnn32)c1 (stereo not drawn)	.	12.3%	-12.3%	44.7µM*	82.9%	-1.3%
CCN1CC(C)C(=O)CC1C (stereo not drawn)	-14.2%	.	.	.	.	.
O=C(CCc1nc2ccccc2c(=O)[nH]1)Nc1ccc(F)c([N+](=O)[O-])c1	?	-19.7%	-23.3%	39.8µM*	15.6%	-25.3%
CC1(C)Cc2c(c(-c3ccco3)nc3sc4c(NCCCO)ncnc4c23)CO1	?	-32.3%	7.94µM*	.	-17.4%	-13.7%
Cc1nncn1C1CCN(S(=O)(=O)c2ccc(F)c(Cl)c2)CC1	23.3%	.	.	.	.	.
Cc1cccc(Nc2ccc([N+](=O)[O-])cc2C(=O)O)c1	-25.7%	?	5.4%	1.41µM*	0.3%	50.1µM*
O=C(O)c1ccc(NC(=O)c2cccc(C(=O)Nc3ccc(C(=O)O)cc3)n2)cc1	8.4%	?	-6.2%	22.4µM*	57.7%	-33.6%
